# In all, about 33,000 sequences were measured (“E-score (-0.5 to 0.5)”: median about -0.056, highest 2% from about 0.38 on). This excerpt belongs to a sample that is enriched for the highest values.
# Target: Stb4 (UniProt P50104)
# Test: PBM E-score (8-mer binding enrichment) (E-score (-0.5 to 0.5)); higher = stronger / more preferred TF binding
# Details: protein concentration: 200 nM; construct: GST-DNA-binding domain
# How it was run: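 The E-score, a modified Wilcoxon-Mann-Whitney statistic, was computed by the Universal PBM Analysis Suite for every ungapped eight-base word pooled with its reverse complement. Scans behind it were normalised with masliner after bound GST-tagged yeast transcription factors were detected with fluorescent anti-GST. The proteins, at about 100-200 nM, had been applied to universal all-10-mer Agilent arrays made double-stranded by primer extension.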
# Chain of UniProt P50104 (P50104 whole entry): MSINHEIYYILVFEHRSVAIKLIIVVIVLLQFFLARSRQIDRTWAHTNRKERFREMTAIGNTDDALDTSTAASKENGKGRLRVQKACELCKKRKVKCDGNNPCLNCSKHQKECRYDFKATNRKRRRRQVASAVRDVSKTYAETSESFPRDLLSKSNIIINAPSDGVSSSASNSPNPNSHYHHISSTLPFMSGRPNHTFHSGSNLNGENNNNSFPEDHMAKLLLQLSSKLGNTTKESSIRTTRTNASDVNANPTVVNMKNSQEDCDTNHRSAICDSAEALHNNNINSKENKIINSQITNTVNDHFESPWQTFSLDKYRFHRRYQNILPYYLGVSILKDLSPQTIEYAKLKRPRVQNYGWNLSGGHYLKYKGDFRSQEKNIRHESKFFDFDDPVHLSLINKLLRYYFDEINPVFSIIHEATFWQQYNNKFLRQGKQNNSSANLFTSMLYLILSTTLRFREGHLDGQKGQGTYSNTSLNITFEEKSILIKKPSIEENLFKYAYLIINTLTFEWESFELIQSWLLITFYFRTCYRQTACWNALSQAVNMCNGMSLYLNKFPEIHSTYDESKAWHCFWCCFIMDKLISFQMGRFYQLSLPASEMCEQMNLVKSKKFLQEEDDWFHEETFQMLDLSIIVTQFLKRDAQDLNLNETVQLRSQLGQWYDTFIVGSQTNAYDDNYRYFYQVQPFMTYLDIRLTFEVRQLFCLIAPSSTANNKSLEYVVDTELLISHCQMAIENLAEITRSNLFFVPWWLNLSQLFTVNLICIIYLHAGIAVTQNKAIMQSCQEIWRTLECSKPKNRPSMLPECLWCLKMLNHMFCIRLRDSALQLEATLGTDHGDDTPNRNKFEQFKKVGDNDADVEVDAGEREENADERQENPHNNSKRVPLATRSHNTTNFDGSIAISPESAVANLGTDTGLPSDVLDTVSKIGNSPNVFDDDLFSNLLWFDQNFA
row,Sequence,PBM E-score
1,AACCACAG,-0.177
2,CGGGCGAA,0.158
3,AATGGGGC,-0.232
4,CTAGCCCC,-0.0513
5,GTCAGCGA,-0.138
6,GCCGAGTA,0.374
7,AATCTAAG,-0.107
8,TAATCCCA,-0.0875
9,TCACGAAA,-0.0978
10,CAGGGAGA,-0.266
11,CTGAGATC,-0.0537
12,CCGACCTA,0.296
13,ACGCTTTG,0.035
14,GGGCCGAA,0.314
15,AGACGAAG,-0.0901
16,CTAAGTCA,-0.0795
17,ACTCGGCT,0.414
18,CGGAAGTA,0.419
19,CCGGAAGA,0.389
20,AACCGGAT,0.383
21,ACCAGCCA,-0.0271
22,AAAGCCCT,-0.106

row,Sequence,PBM E-score
1,CGGGGATC,0.279
2,ACCCGGAA,0.433
3,GATCGGTA,0.407
4,GGTTGGAA,0.12
5,CTAGCCAA,-0.0164
6,GGATCCGA,0.459
7,CCGGGTAA,0.418
8,GATCGGAA,0.425
9,AGGGAAGA,-0.277
10,CCGGTCCC,0.282
11,TTCGGCAA,0.454
12,CGCCGGAC,0.146
13,CGAGCAGC,0.15
14,GTTCCAAA,-0.0427
15,AGACTGGC,-0.17
16,CCTCGGGA,0.444
17,CCCCGACG,0.277
18,CGCTGAAC,0.00896
19,CCGAATCG,0.405
20,ACACCCGC,0.164
21,ATTTCCGC,0.307
22,GGACGGAA,0.328

row,Sequence,PBM E-score
1,CTCAGTGC,-0.109
2,TGGATAAA,0.027
3,AGTTCGCA,-0.158
4,CGTTCGTA,-0.0524
5,ACGAGGGC,-0.0578
6,CTACTGCA,-0.329
7,CCAGACTA,-0.229
8,GACGAAGC,-0.142
9,AGGGGAGA,-0.0188
10,ATCTATAC,0.0424
11,CCGGCCCG,0.392
12,CCCTCGGA,0.464
13,CGGATATA,0.452
14,AGCCAAGA,-0.22
15,GGTTCGCA,0.0434
16,ATTTCGCA,0.0506
17,CAGGATCG,0.0947
18,ATGATTTC,0.0687
19,GTAAGCAC,-0.144
20,TACTCGAA,-0.25
21,TCGGAAGA,0.455
22,ACATTGGA,-0.177

row,Sequence,PBM E-score
1,CACATCCA,-0.0807
2,CACTGGCA,-0.23
3,CATCCAAA,-0.2
4,AATAGGAG,-0.317
5,ACTATACG,0.00583
6,CTTCGGAA,0.485
7,GCGAGCTA,-0.0842
8,CCCTTCGA,-0.0805
9,CATCAGGC,-0.149
10,CCCCGACA,0.16
11,TACGGAGA,0.0409
12,GTAGTTCA,0.0756
13,ATCTAACA,-0.00015
14,CTCTTAAC,-0.0542
15,ACTGTCTG,-0.0825
16,GCCCCGGA,0.385
17,CACCTCCA,-0.167
18,AATTTCCG,0.425
19,TCCCGAAA,0.432
20,AGAGCTCT,-0.0781
21,AGAGTTAC,-0.165
22,AACCGATA,0.227

# From the supplement of paper PMC3334620
